Test results published in PubChem BioAssay AID1259240 (Keith Lab, Institute of Cancer Science, University of …, 2017).
The source made the active and inactive calls. Rule as the data show it: active = fold change mostly below about -2 (no sharp cut-off); inactive = mostly above about -1.8.

Assay: TERT promoter activity modulators, primary screen, cell-based, luciferase reporter, human (AID 1259240)
Conditions: A2780 TERT promoter luciferase reporter, 16 h; at 20 µM, fold versus average of vehicle-only wells

Fold change, inactive:
COc1ccc(Nc2nc(N)nc(CSc3nccn3C)n2)cc1 1.57
Cc1ccc(-c2n[nH]c3c2C(c2ccccn2)N(c2ccc(C(=O)O)cc2)C3=O)cc1 (stereo not given) -1.91
COc1cc(/C=C2\SC(N3CCN(C)CC3)=NC2=O)cc(OC)c1OC -1.05
COc1ccccc1-c1nc2s/c(=C3\C(=O)N(CC(=O)O)c4ccccc43)c(=O)n2n1 1.16
CCNc1nc2c(c(=O)n(C)c(=O)n2C)n1Cc1ccc(Cl)cc1 1.15
CN1C(=O)C2ON(c3ccc(Cl)cc3)C(c3cccs3)C2C1=O (stereo not given) -1.37
COc1cc2c(=O)c(S(=O)(=O)c3ccccc3)cn(Cc3ccccc3Cl)c2cc1OC -1.09
CCOC(=O)Cn1c(=O)oc2cc(S(=O)(=O)Nc3ccc(F)cc3)ccc21 -1.03
CC1CCN(c2nnc(NC(=O)Nc3ccc(F)cc3)s2)CC1 -1.1
CCc1ccc2[nH]cc(S(=O)(=O)c3ccc(F)cc3)c(=O)c2c1 -1.48
O=C1c2ccccc2-c2onc3c(N4CCCC4)cc(NCCN4CCCC4)c1c23 -1.05
NC(=O)c1ccc(N=c2oc3ccccc3cc2S(=O)(=O)c2ccccc2)cc1 1.06

Fold change, active:
O=C(Cn1c(=O)c2ccccc2n(CC(=O)Nc2ccc(F)cc2F)c1=O)NCc1ccco1 -2.2
CCN1/C(=C/C=C/c2sc3cc(NC(C)=O)ccc3[n+]2CC)Sc2cc(NC(C)=O)ccc21 -2.62
COc1ccc(-c2noc(-c3ccc(Cl)cc3)n2)cc1OC -4.04
